# Assay outcomes from PubChem BioAssay.
# dFosB act-1 = activators of mouse delta FosB homodimer. activation, % at 25 µM. purified delta FosB, TAMRA-CDK5 oligo fluorescence polarization; percent of positive-control signal above neutral wells. 340,000 tested, 0.99% active;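 active means mean activation above about 17%, with every replicate also reaching it, limit read from the data, passing the limit was not always enough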
# Target sequence (P13346 whole entry, looked up): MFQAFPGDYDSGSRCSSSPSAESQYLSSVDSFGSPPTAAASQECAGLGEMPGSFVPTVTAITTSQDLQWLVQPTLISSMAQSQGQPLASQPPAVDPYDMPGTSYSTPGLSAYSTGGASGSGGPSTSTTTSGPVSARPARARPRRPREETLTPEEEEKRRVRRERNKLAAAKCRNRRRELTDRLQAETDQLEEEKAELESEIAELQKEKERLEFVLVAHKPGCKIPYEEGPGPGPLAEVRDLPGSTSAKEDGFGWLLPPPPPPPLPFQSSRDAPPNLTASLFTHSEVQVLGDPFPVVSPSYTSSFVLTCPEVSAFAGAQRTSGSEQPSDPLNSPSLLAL
# GRIN3A LBD mod = NR3A (human) ligand-binding domain modulation. 340,000 tested, 2.5% active. NR3A LBD differential scanning fluorimetry, Tm shift; 0% = protein alone, 100% = glycine-bound protein. AID 1259313. Tm shift relative to glycine control, % at 25 µM;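 active means melting temperature shift of at least 10% of the positive control shift, at one fixed dose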
# NALP1 yeast inh = blocks the NALP1 inflammasome reconstituted in yeast. S. cerevisiae NALP1/ASC/caspase-1 growth, X-gal OD620, 72 h. inhibition, % at 10 µM. 280,000 tested, 0.61% active. AID 2071; in the data active means inhibition mostly above about 24%, no sharp cut-off; inactive means mostly below about 32%
# UBC13 polyUb = blocks human UBC13 polyubiquitin chain formation | P61088 | TR-FRET | inhibition, % at 20 µM | 330,000 tested, 0.47% active | AID 485273; in the data active means inhibition above about 45%, passing the limit was not always enough
# Yeast superoxide = yeast age-related superoxide inhibition as caloric restriction mimetic; S. cerevisiae aged cells, superoxide DHE fluorescence; hits give low values; superoxide response (% of plate mean), % at 10 µM; 330,000 tested, 0.18% active;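 active means superoxide response under a set limit, about three screen SD below normal, cut at about 65% in these data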;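 further: yeast aged for seven days with compound at 30 °C before DHE staining; 100% = average MFI of all compound-treated wells on the plate with controls excluded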
# dFosB act-2 = activators of mouse delta FosB homodimer DNA binding | shares compounds with dFosB act-1 | purified delta FosB, TAMRA-CDK5 oligo fluorescence polarization; normalised: neutral wells 0, positive control 100 | activation, % at 24.9 µM | 2,400 tested, under 10 active;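 active means highest replicate activation at or above 34% and every replicate reaching that threshold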;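 further: higher polarization means more probe DNA bound by delta FosB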
# The depositor's hits bear a star; ? = inconclusive; . = not tested or not shown. Sampled rows, rich in hits. Any-hit rate of the full collection: about 4.3%.
SMILES,dFosB act-1,GRIN3A LBD mod,NALP1 yeast inh,UBC13 polyUb,Yeast superoxide,dFosB act-2
O=C(NCCSCc1ccc(Cl)cc1)c1cccs1,-6,-6,8,1,101,.
Cc1c(OCC(=O)C(C)(C)C)ccc2c(-c3ccccc3)cc(=O)oc12,-14,1,8,-4,103,.
CC1=NN(c2nc(-c3ccc(C)cc3)cs2)C(=O)C1N=Nc1ccc2ccccc2c1 (configuration not stated),-4,-1,21,-30,109,.
O=C(Cn1nc(-c2ccccc2)ccc1=O)Nc1ccc(NC(=O)c2ccccn2)cc1,25*,2,5,-11,101,0
O=C(Cn1c(=O)oc2cc(S(=O)(=O)N3CCCC3)ccc21)NC1CCCc2ccccc21 (configuration not stated),26*,-6,27,-16,106,3
COc1cccc(Nc2c(Nc3cccc(OC)c3)c(=O)c2=O)c1,-4,6,7,-14,93,.
CCn1c(CN(C)c2ccccc2)nc2ccccc21,-2,-1,12,-8,95,.
COc1ccc(N(CC(=O)NC2CCCCCC2)S(=O)(=O)c2ccc(C)cc2)cc1OC,27*,2,2,-13,97,-1
COc1ccc(OC)c(-c2csc(NC(=O)Cc3cc(OC)c(OC)c(OC)c3)n2)c1,-1,-3,-6,8,101,.
CCOC(=O)C1(CC2CCCCO2)CCN(C(=O)Nc2ccccc2CC)CC1 (configuration not stated),-10,1,-7,-4,110,.
Clc1ccc(N(CC2CO2)CC2CO2)cc1 (configuration not stated),2,-2,.,.,.,.
Cc1cc(Cl)n2ncc(-c3ccccc3)c2n1,-6,0,7,0,107,.
O=C(Cn1cnc2sc(-c3ccccc3)cc2c1=O)NCc1ccccc1,32*,-1,15,1,96,5
Cc1cc(F)ccc1NC(=O)c1ccc(NS(=O)(=O)c2cc(C(C)(C)C)ccc2C)cc1,-8,9,39,-3,104,.
CCN(CC)CCCNC(=O)c1oc2ccc(S(=O)(=O)N3CC(C)CC(C)C3)cc2c1C (configuration not stated),1,-3,12,12,80,.
COc1ccc2[nH]c3c(=O)n(CCCC(=O)NC4CCC(C)CC4)c(=S)[nH]c3c2c1 (configuration not stated),53*,8,8,-17,95,-6
O=C(NCCNC(=O)c1cc(OCC(F)(F)F)ccc1OCC(F)(F)F)Nc1ccc(OC(F)(F)F)cc1,38*,7,13,-11,106,-4
COc1ccc(CNC(=O)[C@H](C)NC(=O)C2CCN(S(=O)(=O)c3ccc(C)cc3)CC2)cc1,3,2,5,-5,85,.
Cc1ccc2c(c1)NC(=O)c1cc([N+](=O)[O-])ccc1O2,31*,-2,44,2,123,2
COc1cc(OC)cc(C(=O)Nc2ccccc2-c2nnn(CC(=O)Nc3cc(C)on3)n2)c1,95*,-5,-2,-8,104,5
Cc1ccc(NC(=O)c2cc(-c3cc(Cl)ccc3O)n[nH]2)cc1C,22*,29*,29,-10,103,4
Cc1ccc(/C=N\NC(=O)Cc2noc3ccccc23)cc1,22*,0,8,4,89,?
C/C(=N\NC(=O)c1nnn(-c2nonc2N)c1-c1ccc2c(c1)OCO2)c1ccc(C)cc1,32*,-7,10,2,83,1
Cc1ccc(C)c(Nc2nc(N)c3ccccc3n2)c1,5,-1,12,9,82,.
O=C(Cn1cnc2c(nnn2-c2cccc(Cl)c2)c1=O)NCc1ccccc1,68*,-2,10,-13,83,1
C=CCn1c(SCC(=O)Nc2cc(C)on2)nc2c([nH]c3ccccc32)c1=O,0,2,36,2,95,.
COCCNC(=O)c1cc2c(s1)-c1ccc(Cl)cc1SC2,-3,-12,21,16,98,.
CCOc1ccc2[nH]c3c(=O)n(CCc4ccc(OC)cc4)cnc3c2c1,18*,3,.,-9,108,-1
CCOC(=O)N1CCN(S(=O)(=O)c2ccc(C(=O)N(CCCN(C)C)c3nc4ccc(CC)cc4s3)cc2)CC1,32*,-3,31,16,97,1
